# ± gives the standard deviation of the averaged measurements. The full ranking holds about 25,000 sequences; the median of “ln(normalized median fluorescence intensity)” is about 8.9, and the highest 2% start at about 10. The list comes from a sample in which the highest values are over-represented; it also holds similar and randomly drawn sequences.
# System: PfAP2-LT AP2 domain (GST-tagged)
# Test: gcPBM binding intensity (ln(normalized median fluorescence intensity)); higher = stronger DNA binding
# Summary of the method: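 An Agilent 4 × 180k array carrying primer-extended double-stranded 36-bp intergenic genomic probes and negative controls received GST-tagged P. falciparum DNA-binding domains expressed in E. coli, about 25 μg on average, for 1 h. The binding buffer contained 1× PBS, 1% milk, 0.2 mg/ml BSA, 0.5% salmon testes DNA and 0.03% Triton X-100. Binding intensity is the top Masliner-normalised natural-log median intensity across replicate spots of either probe orientation, read after Alexa488 anti-GST antibody staining and a 488 nm scan.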
row,Sequence,gcPBM binding intensity (ln)
1,AATATATATATATATATTTTTGTTAGAATATGGAAT [GTGCAC_negctrl_site434],8.65 ± 0.32
2,AAGGAATAATATAAAACACACACATAAATATAAATA [CACACA_site9115],9.6 ± 0.42
3,TATTTACATATTTATATACACACTTTTGCGTGTCTG [CACACA_site1110],9.36 ± 0.67
4,TATATATTATGACCACCACACACCTATACGCATAAC [CACACA_site2447],9.44 ± 0.085
5,GCCTTCCTTCTAAATGCACACGGAAAGTATAAATGT [CACACA_site8797],9.04 ± 0.31
6,TTTTCCCTCTTATTCACACAAAAAAAATAAAATAAA [CACACA_site4656],8.2 ± 0.42
7,AAAAAATCAAAACACACACACACACTAGAAAAAAAA [CACACA_site4909],10.1 ± 0.49
8,ACAATTTATATTATATGTACTTAAAAAGTTCGTAAA [XGTACX_site6421],8.47 ± 0.27
9,ATATATATACCAAGTAGTACATTCTACAACTAATGT [XGTACX_site8653],8.79 ± 0.4
10,GTTGCCATCATTTGGCGTACAGTCAAAACCAAATCT [XGTACX_site1398],8.56 ± 0.37
11,AAAAAAAAAAAAAAAACACACATTTGAAGAAAAAAA [CACACA_site7389],8.58 ± 0.51
12,TTTTAAGTTTTTGAATGTACGTAATTTGTAAATTCT [XGTACX_site2448],8.49 ± 0.47
13,TACAGACTAAAATACACACACACACGCACATATATA [CACACA_site7875],10.2 ± 0.18
14,ATAAAAATATAATTGAGTACATATGAATAGTCCTAT [XGTACX_site6281],8.65 ± 0.42
15,CAAAGGGAAATTAACACACACATATATATATATATA [CACACA_site2453],10.3 ± 0.2
16,ATAATATGAAATATAACACACATATATAAAAACATT [CACACA_site866],9.11 ± 0.33
17,AAAATAAATAAATAAATAAATATATATATATATATA [XGTACX_negctrl_site345],9.16 ± 0.3
18,TTATTTAAAATTTTTATGCGTATATATATAGGAACA [CACACA_negctrl_site388],8.35 ± 0.39
19,TAAAATAAAACAAACACACACACACCGACACAAAAA [CACACA_site5993],10.1 ± 0.035
20,TATCTGTATTTGTATACACACAAATGTATTTATTTA [CACACA_site4830],8.94 ± 0.44
21,TAAACAGACATATAAACACACATATAAACAGACATA [CACACA_site7214],9.31 ± 0.41
22,TAAAAAAAAAAAAAAACACACATATAAATATATATA [CACACA_site1243],8.56 ± 0.52
23,AATGGTCTTTTCAACACACGTACATAAAAATATTAT [CACACA_site2571],8.79 ± 0.44
24,CTAGCAAATACATACACACACACACCCATACATATA [CACACA_site3496],9.95 ± 0.18

row,Sequence,gcPBM binding intensity (ln)
1,TATAAAAATTAATATTGTACGTTTTATGAAAATAAA [XGTACX_site8237],8.21 ± 0.47
2,AACAAAAATGAAAAAACACACATAACATATATAAAT [CACACA_site740],9.27 ± 0.41
3,AAAAAAAAAAAAAACACACACACAATAGTATATAAA [CACACA_site957],9.55 ± 0.43
4,TAAATTTATAGACACACACACATATAAATAAATATA [CACACA_site6530],9.71 ± 0.22
5,AAAAAAAAAATATACACACACACATACACATAAATA [CACACA_site3808],9.92 ± 0.21
6,CCTTTAAGCAAAAACACACACACATATATATATATA [CACACA_site348],9.945 ± 0.035
7,AGTAGTCTGGAGAAATGTACACAGTATCTGGTAGCT [XGTACX_site4871],8.86 ± 0.44
8,CATACACCCATACATACACACATACAGATATATATA [CACACA_site5123],9.29 ± 0.33
9,AATTAATAACAAAATAAACACACATATATAAATACA [CACACA_site8456],9.03 ± 0.38
10,TATGTGCACCCATGTACATGCGGACATATGTTATAT [TGCATGCA_site383],9.04 ± 0.42
11,TAAATAAGGAAGGAAACACACATTAAAAAATAAATA [CACACA_site618],8.84 ± 0.59
12,TAAAACAAAATGGTAACACACACATATATATATATA [CACACA_site8590],9.87 ± 0.15
13,CATATATATATATATTGTACAAGATTGTTTTTTTAT [XGTACX_site3913],8.79 ± 0.3
14,AAAATAAAATAAAACACAAAAAAATAAAACAAAATA [CACACA_negctrl_site16],8.87 ± 0.49
15,AAAAAAAAAAAACATACACACATACATACCTATATA [CACACA_site6575],9.33 ± 0.3
16,AAAAAAAAAAAAAAGAGTACATTTATTTATATATCT [XGTACX_site2381],8.46 ± 0.33
17,AATACACCCAGACACACACACAAAAAAAAAAAAAAA [CACACA_site513],9.53 ± 0.61
18,CTAATGATCATATATACACACACACTAATAAAAAAA [CACACA_site9329],9.64 ± 0.14
19,ACGTTACATACATATACACACACATATATATATATA [CACACA_site8203],9.93 ± 0.16
20,ATATATATAAAACACACACACAAAAAAAATAAAGAC [CACACA_site117],10.1 ± 0.28
21,ATAAGAAAAGGACACACACACAAAAAAAAAAAAAAA [CACACA_site7351],9.48 ± 0.51
22,CATACATACGGACACACACACATATATATATATATA [CACACA_site5598],10.3 ± 0.15
23,CACACCCACCAACACACACACAAAAAAAAAAAGAAA [CACACA_site500],9.56 ± 0.47
24,ACCATATAAATAAACACACACACACGGATATAAATA [CACACA_site7157],10.1 ± 0.2

row,Sequence,gcPBM binding intensity (ln)
1,AAGCAAACATATTAATGTACACACACCCACACACAA [XGTACX_site5806],9.95 ± 0.46
2,CATACAGACATACATACACACATACATACAGACATA [CACACA_site6996],9.56 ± 0.35
3,CATACAGATATATATACACACATACAGATAAATACA [CACACA_site4592],9.3 ± 0.28
4,ATATATATATATATATGTACATATTTTATAACTGTA [XGTACX_site5395],9.72 ± 0.35
5,CACCCACTAATAAACACACACATATATATATATATA [CACACA_site389],10.3 ± 0.18
6,TATATACAAAATGCCTGTACATATATATTTATTTAT [XGTACX_site761],8.85 ± 0.35
7,GGAATAACCAGACACACACACACATATAAATATGTA [CACACA_site7632],10.1 ± 0.41
8,ATTTTTTTTGTTTATTCTTATGTGGTTATTAAATTA [CACACA_negctrl_site1000],8.72 ± 0.52
9,AAAAAATAAAACATATATAATATATAATATATATAT [GTGCAC_negctrl_site447],8.69 ± 0.4
10,CATACATATAAACACACACACACACCCACCCACAAA [CACACA_site8059],10.4
11,TATAAAAAAATATATATATATATATATATATAAATA [TGCATGCA_negctrl_site22],9.09 ± 0.37
12,ATTCTATTATAATACACACCCAAATATTAAAAAGAT [CACACA_site2960],8.99 ± 0.4
13,AAAAAATACAAACACACACACACACCCATATATATA [CACACA_site3560],10.21 ± 0.057
14,CAAAAGGATAGGCACACACACACACCCATATATATA [CACACA_site2199],10.2 ± 0.23
15,CAAGCACACGGACACACACACACACGCGCACGCACA [CACACA_site6307],10.3 ± 0.28
16,ATTATGGATACATAAACACACATATATATAAAAAAA [CACACA_site4303],9.04 ± 0.43
17,TTATCATTATATAGTTGTACATATTTATTTATAAAA [XGTACX_site2310],8.45 ± 0.44
18,CACAGACACGGACACACACACATATATAATATATAT [CACACA_site4495],9.87 ± 0.42
19,AAATAAATATATATATGTACATACAAATACACGGTA [XGTACX_site8510],9.09 ± 0.4
20,ATATAATCAGCTTCTCTTTTATGCTAAAAAAAAAAA [CACACA_negctrl_site1310],8.25 ± 0.3
21,ACCTATTTCAAACACACACACACACTAACAAACATA [CACACA_site8233],10 ± 0.13
22,ATAAATAAAAACACAAAACAAAACAAAACAAAACAA [CACACA_negctrl_site1257],8.82 ± 0.4
23,AAAAAAAAGAATTATTGTACAAAAGAACAATAAATA [XGTACX_site1368],8.73 ± 0.57
24,AAAATAAGCGTGAAACGTACATATTACATTATTATA [XGTACX_site8914],8.78 ± 0.56

row,Sequence,gcPBM binding intensity (ln)
1,TGAAAATATTTTATATGTACATATATTATCAATACA [XGTACX_site92],8.64 ± 0.38
2,ATAATTTGTGGACACACACACACACCGACATATATA [CACACA_site8718],9.97 ± 0.33
3,AAAAAAAACGGACACACACACATAAATATATATAAA [CACACA_site4260],9.86 ± 0.34
4,ATTAATTATTTCAATGCATGTGAACACTATATATAA [TGCATGCA_site600],8.84 ± 0.42
5,CACAAAAAGAAACACACACACATATATATATATATA [CACACA_site999],10 ± 0.37
6,AAAAAGAAATATTTATGTACATAATAATAATATTTT [XGTACX_site4693],8.63 ± 0.44
7,TTTTCAATTAATAATACACACATGTATATATCATTA [CACACA_site7539],8.81 ± 0.43
8,TATTGTTTTAAAGAGACATGCAATATATATTATTCC [TGCATGCA_site752],8.51 ± 0.42
9,AAAAAAAAAAAAAACACACACAACACCCATACCTTA [CACACA_site3621],9.79 ± 0.057
10,GTAATATATACAAAATGTACAAAACAATAACATGAT [XGTACX_site8575],9.2 ± 0.52
11,TATGATTTTTATATATGTACGTATGGTGTTTTACAA [XGTACX_site6100],8.76 ± 0.41
12,TATAAATATACACCCACACACATATATAAATAAATA [CACACA_site7717],9.65 ± 0.16
13,TATATATATATATATGCATGTACATATATTTGTTAT [TGCATGCA_site379],9.99 ± 0.4
14,ATTATACACGCGCGCACACACAACAAAAAAAAAAAA [CACACA_site7630],9.43 ± 0.48
15,AAAAAAAAAAAAAACACACACACACGCATACAAAAT [CACACA_site6794],10.2 ± 0.13
16,CAAAACATTTTATCTACACACATATATAAATAAATA [CACACA_site3220],8.88 ± 0.38
17,TATAAATATACAAAGGTGCATAAAAAGTTATGTTTT [GTGCAC_site9832],8.72 ± 0.44
18,ACATATAAATATATTACACACACACTAAAAAAATAA [CACACA_site6209],9.69 ± 0.27
19,CACACGCACAGACACACACACACATATAAATATGTA [CACACA_site6300],9.89 ± 0.37
20,TGAAATGATATATAAACACACATATATATATATATA [CACACA_site3511],9.62 ± 0.25
21,ATATATATGAAACACACACACAAAAAAAAAAAAAAA [CACACA_site3647],9.45 ± 0.57
22,TGGTTACTGTCATTAGTTATTTCTTGTTGACAATTA [CACACA_negctrl_site416],8.79 ± 0.41
23,GACATATTCCCCCCCACACACACACCCACATACATA [CACACA_site2302],11.1 ± 0.18
24,GGAATATTAATAAGAGTGCATTTTGTATTCAATATG,8.66 ± 0.41

# From the supplement of paper PMC11417369
